Measurements as given in PubChem BioAssay (NCATS).
Results filed as inconclusive are left out. Active and inactive are the calls of the source. Calls follow the shape of the dose curve; as a rule, active = well fitted curve in the direction sought with a large enough effect; inconclusive = small, poorly fitted or top-dose-only effect, or another doubt; inactive = no such curve, though single readings can be large; an effect the other way counts as inactive or inconclusive.

How the values were obtained:
[1] = Confirmatory screen GU Rhodamine qHTS for Zika virus inhibitors qHTS (AID 1347157);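 also: plate controls were no-inhibitor wells for no effect and no-enzyme wells for full effect; nearly all actives have a fitted effect of over 70% in size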
Summary of the method: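 Unlinked NS2B/NS3, 25 nM; Rhod110 peptide, 1.5 microM; compounds, up to 114 microM. Reaction run 15 min at RT in 10 mM Tris-HCl pH 8.0, 0.01% Tween 20; kinetic fluorescence change fitted with a 4-parameter Hill model.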

[2] = Confirmatory screen NINDS Rhodamine qHTS for Zika virus inhibitors (AID 1347161); also: nearly all actives have a fitted effect of over 60% in size; also: potency is read from the fitted curve at half-maximal effect;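 as to activity change, negative = inhibition: purified Zika NS2B-NS3 protease with linked NS2B cofactor domain and Rhodamine110 peptide substrate; series mostly up to about 110 µM; plate controls were no-inhibitor control for no effect and no-enzyme control for full effect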
Summary of the method: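 Kinetic fluorescence (Ex 480 nm, Em 540 nm) over 15 min with 1.5 microM Rhodamine110 peptide and 25 nM linked protease.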

[3] = Tertiary RLuc qRT-PCR qHTS assay for Zika virus inhibitors (AID 1347169); also: top concentration of the series differs between compounds; % is scaled to controls: 0 for no effect and ±100 for the full control effect; nearly all actives have a fitted effect of over 55% in size
Summary of the method: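 Orthogonal cell-based infection assay using recombinant ZIKV-RLuc (Cambodian) in Vero cells; compound added prior to virus at MOI 1-2. Incubation lasts 48-72 hrs at 37 degrees C before live-cell Renilla substrate is added and luminescence measured.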

[4] = ZIKV-mCherry secondary qHTS for Zika virus inhibitors (AID 1347158); also: top concentration of the series differs between compounds
Summary of the method: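 Compounds were tested in Vero monkey kidney cells infected with recombinant mCherry-expressing Zika virus at MOI 1 for 48-72 h at 37 °C. Fixed cells were nuclear-stained and imaged, and infection rate was taken as the fraction of mCherry-positive cells.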

[5] = tested on: Zika virus NS2B-NS3 protease (linked); test: 384 well plate NINDS AMC confirmatory qHTS for Zika virus inhibitors (AID 1347163); also: potency is read from the fitted curve at half-maximal effect; nearly all actives have a fitted effect of over 50% in size
Summary of the method: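 Fluorescence at 355/460 nm was read after 25 minutes of cleavage of 30 microM Ac-VKTGKR-AMC at room temperature, in the dark. Before substrate addition, compounds (up to 1 mM final) sat ~15 minutes with 5, 30 or 60 nM linked protease. Signals were normalized to no-enzyme and no-inhibitor wells.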

[6] = tested on: Zika virus NS2B-NS3 protease (linked construct); test: 384 well plate NINDS Rhodamine confirmatory qHTS for Zika virus inhibitors (AID 1347164); also: nearly all actives have a fitted effect of over 65% in size; also: potency is read from the fitted curve at half-maximal effect;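 as to activity change, negative = inhibition: top concentration of the series differs between compounds; plate controls were no-inhibitor control for no effect and no-enzyme control for full effect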
Summary of the method: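 Compounds are incubated about 15 minutes with linked protease (5, 30 or 60 nM final). Rhodamine 110-tagged Ac-LKRR substrate (10 microM final) is added and fluorescence measured after 25 minutes.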

[7] = Primary qHTS for small molecule stabilizers of the endoplasmic reticulum resident proteome: Secreted ER Calcium Modulated Protein (SERCaMP) assay (AID 1508630); also: % is scaled to controls: 0 for no effect and ±100 for the full control effect
Summary of the method: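 The SH-SY5Y reporter protocol was run at 3 concentrations up to 38.3 uM (primary) or 11 concentrations (follow-up): 16 h compound, 100 nM thapsigargin for 4 h, then extracellular luciferase luminescence.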

[8] = target: Calcium and integrin-binding protein 1 (Homo sapiens) (UniProt Q99828); test: Primary qHTS for Identification of Calcium Integrin Binding Protein 1 (CIB1) Competitor (AID 1508620);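 also: GST tagged CIB1 binding a fluorescein labelled alphaIIb integrin peptide tracer; top concentration of the series differs between compounds; % is scaled to controls: 0 for no effect and ±100 for the full control effect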
Calcium and integrin-binding protein 1 (Homo sapiens), sequence (Q99828 whole entry, looked up): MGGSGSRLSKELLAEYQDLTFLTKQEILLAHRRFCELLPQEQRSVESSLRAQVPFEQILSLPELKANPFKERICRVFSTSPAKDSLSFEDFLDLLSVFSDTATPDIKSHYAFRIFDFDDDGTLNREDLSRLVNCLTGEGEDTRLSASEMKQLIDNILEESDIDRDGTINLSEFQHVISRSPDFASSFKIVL
Summary of the method: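 Fluorescence polarization competition: CIB1-GST (1 uM final) preincubated with compound 15 min at room temperature, then FITC-labeled alphaIIb peptide (100 nM final) added for another 15 min. Polarization read at Ex 480/Em 540.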

[9] = target: Cytochrome P450 3A4 (Homo sapiens) (UniProt P08684); test: qHTS Assay for Inhibitors and Substrates of Cytochrome P450 3A4 (AID 884); also: series mostly up to about 57 µM; % is scaled to controls: 0 for no effect and ±100 for the full control effect; nearly all actives have a fitted effect of over 50% in size
Cytochrome P450 3A4 (Homo sapiens), sequence (P08684 whole entry, looked up): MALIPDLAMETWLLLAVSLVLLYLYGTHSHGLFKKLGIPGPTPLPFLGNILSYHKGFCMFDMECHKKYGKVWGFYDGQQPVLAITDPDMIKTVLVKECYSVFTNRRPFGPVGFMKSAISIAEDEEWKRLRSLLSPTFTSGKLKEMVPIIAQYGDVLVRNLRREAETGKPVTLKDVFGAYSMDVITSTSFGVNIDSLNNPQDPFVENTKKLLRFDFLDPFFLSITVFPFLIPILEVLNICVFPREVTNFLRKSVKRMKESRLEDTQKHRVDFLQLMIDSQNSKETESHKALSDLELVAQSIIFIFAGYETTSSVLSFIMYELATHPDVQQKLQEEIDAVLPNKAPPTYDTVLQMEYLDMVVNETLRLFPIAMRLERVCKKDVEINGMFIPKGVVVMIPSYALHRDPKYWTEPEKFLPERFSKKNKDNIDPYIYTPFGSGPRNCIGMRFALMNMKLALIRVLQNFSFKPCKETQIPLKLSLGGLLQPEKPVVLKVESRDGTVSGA
Summary of the method: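 Luminescent readout of luciferin produced by CYP3A4 (20 nM) dealkylation of Luciferin-PPXE, 25 uM (its KM). NADPH-driven reaction ran 60 min at RT after 10 min compound preincubation; data scaled to 57 uM ketoconazole as 100% inhibition.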

[10] = Confirmation and Secondary Assay for Modulators of Hemoglobin Beta Chain Splicing at IVS2 654 locus (AID 910);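 also: per-well total GFP intensity by laser scanning cytometry after 2-day treatment; % of control where 0% means no effect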
Summary of the method: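 HeLa cells stably carrying EGFP interrupted by mutant beta-globin IVS2-654 intron (CMV-driven) were treated with compound for 2 days at 37C; corrected splicing was scored as total peak GFP intensity per well (488 nm excitation, 500-520 nm emission).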

[11] = Confirmation and Secondary Assay for Modulators of Hemoglobin Beta Chain Splicing at IVS2 705 locus (AID 930);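 also: HeLa cells stably expressing the EGFP-705 splicing reporter; series mostly up to about 46 µM; % of control where 0% means no effect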
Summary of the method: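 Restored EGFP fluorescence after 2-day compound exposure reports splicing correction in IVS2-705 EGFP reporter HeLa cells; positive control was 500 nM splice-blocking PNA oligo. Signal measured as well total peak GFP intensity (488 nm excitation).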

[12] = target: Ubiquitin carboxyl-terminal hydrolase 1 (Homo sapiens) (UniProt O94782); test: Inhibitors of USP1/UAF1: Pilot qHTS (AID 504865);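 also: rhodamine fluorescence freed from ubiquitin-rhodamine substrate followed over time; top concentration of the series differs between compounds; % is scaled to controls: 0 for no effect and ±100 for the full control effect; nearly all actives have a fitted effect of over 35% in size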
Ubiquitin carboxyl-terminal hydrolase 1 (Homo sapiens), sequence (O94782 whole entry, looked up): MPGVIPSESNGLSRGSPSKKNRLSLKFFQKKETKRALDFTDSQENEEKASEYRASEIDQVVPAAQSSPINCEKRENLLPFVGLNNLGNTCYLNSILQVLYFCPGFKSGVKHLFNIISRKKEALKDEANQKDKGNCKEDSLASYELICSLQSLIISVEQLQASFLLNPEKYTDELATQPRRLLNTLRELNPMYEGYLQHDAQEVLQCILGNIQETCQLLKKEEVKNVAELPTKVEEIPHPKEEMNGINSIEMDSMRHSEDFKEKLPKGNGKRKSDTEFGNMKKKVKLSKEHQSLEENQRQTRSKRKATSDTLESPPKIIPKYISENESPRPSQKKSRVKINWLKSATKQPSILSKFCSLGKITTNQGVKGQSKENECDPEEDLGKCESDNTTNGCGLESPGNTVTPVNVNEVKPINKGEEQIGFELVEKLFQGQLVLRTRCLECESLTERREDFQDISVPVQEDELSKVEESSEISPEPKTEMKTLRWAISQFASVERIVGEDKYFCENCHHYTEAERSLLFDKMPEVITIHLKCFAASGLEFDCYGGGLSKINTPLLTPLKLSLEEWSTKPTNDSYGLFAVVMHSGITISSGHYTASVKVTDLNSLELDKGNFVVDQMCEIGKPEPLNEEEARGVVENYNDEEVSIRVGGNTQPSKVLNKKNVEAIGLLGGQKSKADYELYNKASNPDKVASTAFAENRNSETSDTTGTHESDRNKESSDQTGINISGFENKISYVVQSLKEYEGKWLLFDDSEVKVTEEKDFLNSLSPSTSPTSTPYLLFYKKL
Summary of the method: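 Kinetic fluorescence assay: 1nM USP1/UAF1, 15 min compound preincubation, then 150nM Ub-Rho; 480/540 nm.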

CC(C)c1nn2c(=O)cc(COC(=O)c3cccc(NC(=O)c4ccccc4F)c3)nc2s1
inactive: Potency [1] | Potency [2] | Potency [3]

Cc1ccc(S(=O)(=O)Nc2cc(SCC(=O)O)c(O)c3ccccc23)cc1[N+](=O)[O-]
active: Potency [2] 6.98 µM | Potency [5] 31.6 µM
inactive: Potency [4] | activity change, negative = inhibition [6] -280% [at 100 µM]

CCOC(=O)c1ccccc1NC(=O)CSc1ccc(-c2sc(-c3ccccc3)nc2C)nn1
inactive: Potency [1] | Potency [2] | Potency [3]

CCCCOC(=O)c1ccc(NC(=O)c2ccc3c(c2)CCN3S(=O)(=O)c2ccccc2)cc1
inactive: Potency [1] | Potency [2] | Potency [3]

O=C(Nc1ccc(C(=O)OCc2cc(=O)n3nc(C4CC4)sc3n2)cc1)c1ccc(F)cc1
inactive: Potency [1] | Potency [2] | Potency [3]

C=C1c2c(Cl)ccc(O)c2C(O)=C2C(=O)[C@]3(O)C(O)=C(C(N)=O)C(=O)[C@@H](N(C)C)[C@@H]3[C@@H](O)C12 (some centres not stated)
active: Potency [2] 13.9 µM | Potency [5] 70.8 µM | Potency [6] 20 µM
inactive: Potency [4] | Potency [7]

O=C(OCC#CCSc1nnc(-c2cccc3ccccc23)o1)c1ccc(F)c(F)c1
inactive: Potency [1] | Potency [2] | Potency [3] | outcome [8]

O=C(O)c1nc2cc(Cl)c(Cl)cc2[nH]c1=O
inactive: Potency [9] | outcome [10] | outcome [11] | Potency [12] | Potency [1] | Potency [2] | Potency [3]
